Results filed as inconclusive are left out. Where a call stands in place of a potency, no number is given. A number with no mark means an inactive call. The source made the active and inactive calls. The call rests on the fitted dose curve; in most records, active means well fitted cell-killing curve with a large enough effect; inconclusive means small, poorly fitted or top-dose-only effect, or effect the other way; inactive means flat fitted curve, though single readings scatter.
Assays:
Experiment in all cases: Primary qHTS to identify gynecologic anti-cancer compounds using libraries of approved drugs and bioactive compounds (AID 1345084); further: nearly all actives have a fitted effect of over 55% in size
Conditions in all cases: Gynecologic cancer cell panel viability, ATPlite luminescence, 48 h; series mostly up to 57.5 µM
OV90 = test system: OV90
How it was run: (§1)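 Luminescence from the ATPlite ATP-monitoring reagent indicates viable cell number; lower signal means cytotoxicity. Cells received compound 16 h after seeding and were exposed for 48 h across five concentrations.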

PA-1 = test system: PA-1
How it was run: as §1

SKOV3 = test system: SKOV3
How it was run: as §1

Tov-21-G = test system: Tov-21-G
How it was run: as §1

Tov112D = test system: Tov112D
How it was run: as §1
Potency means the concentration at half of the fitted maximal effect.

## CSc1ccc(/C=C2/C(C)=C(CC(=O)O)c3cc(F)ccc32)cc1
OV90
  Potency: inactive
PA-1
  Potency: inactive
SKOV3
  Potency: inactive
Tov-21-G
  Potency: inactive
Tov112D
  Potency: inactive

## CCN(CC)C(=O)C1CN2CCc3cc(OC)c(OC)cc3C2CC1OC(C)=O (stereo not given)
OV90
  Potency: inactive
PA-1
  Potency: inactive
SKOV3
  Potency: inactive
Tov-21-G
  Potency: inactive
Tov112D
  Potency: inactive

## NC(=O)C1(N2CCCCC2)CCN(CCCN2c3ccccc3CCc3ccc(Cl)cc32)CC1
OV90
  Potency: 22.4 µM (active)

## CCCCCCn1c(=O)c2c(ncn2C)n(C)c1=O
OV90
  Potency: inactive
PA-1
  Potency: inactive
SKOV3
  Potency: inactive
Tov-21-G
  Potency: inactive
Tov112D
  Potency: inactive

## COC(=O)c1cc(Cl)ccc1NS(=O)(=O)C(F)(F)F
OV90
  Potency: inactive
PA-1
  Potency: inactive
SKOV3
  Potency: inactive

## COC(=O)/C=C\C(=O)OC
OV90
  Potency: inactive
PA-1
  Potency: inactive
SKOV3
  Potency: inactive
Tov-21-G
  Potency: inactive
Tov112D
  Potency: inactive

## CCCC(=O)O[C@]1(C(=O)CC)CC[C@H]2[C@@H]3CCC4=CC(=O)CC[C@]4(C)[C@H]3[C@@H](O)C[C@@]21C
OV90
  Potency: inactive
PA-1
  Potency: inactive
SKOV3
  Potency: inactive
Tov-21-G
  Potency: inactive
Tov112D
  Potency: inactive

## OC1(c2ccc(Cl)cc2)CCNCC1
OV90
  Potency: inactive
PA-1
  Potency: inactive
SKOV3
  Potency: inactive
Tov-21-G
  Potency: inactive
Tov112D
  Potency: inactive

## Cc1oc(-c2ccccc2)nc1CCC(=O)c1ccc(CC2SC(=O)NC2=O)cc1 (stereo not given)
OV90
  Potency: inactive
PA-1
  Potency: inactive
SKOV3
  Potency: inactive
Tov-21-G
  Potency: inactive
Tov112D
  Potency: inactive

## COc1cc2c(cc1OC)CN(C(=O)[C@H](C)N[C@@H](CCc1ccccc1)C(=O)O)[C@H](C(=O)O)C2
OV90
  Potency: inactive
PA-1
  Potency: inactive
SKOV3
  Potency: inactive
Tov-21-G
  Potency: inactive
Tov112D
  Potency: inactive

## CC(=O)OC[C@H]1O[C@@H](OC(C)=O)[C@H](OC(C)=O)[C@@H]1OC(C)=O
OV90
  Potency: inactive
PA-1
  Potency: inactive
SKOV3
  Potency: inactive
Tov-21-G
  Potency: inactive
Tov112D
  Potency: inactive

## C/C(=N/NC(=O)c1ccncc1)C(=O)O
OV90
  Potency: inactive
PA-1
  Potency: inactive
SKOV3
  Potency: inactive
Tov-21-G
  Potency: inactive
Tov112D
  Potency: inactive

## Cc1cc(CCCOc2c(C)cc(-c3noc(C(F)(F)F)n3)cc2C)on1
OV90
  Potency: inactive
PA-1
  Potency: inactive
SKOV3
  Potency: inactive
Tov-21-G
  Potency: inactive
Tov112D
  Potency: inactive

## C/C(=C(/OCCOc1ccc(Cl)cc1)c1ccc(Cl)cc1Cl)n1ccnc1
OV90
  Potency: inactive
PA-1
  Potency: inactive
SKOV3
  Potency: inactive
Tov-21-G
  Potency: inactive
Tov112D
  Potency: inactive

## NS(=O)(=O)c1cc(C(=O)NN2C[C@H]3[C@H]4CCC(C4)[C@H]3C2)ccc1Cl
OV90
  Potency: inactive
PA-1
  Potency: inactive
SKOV3
  Potency: inactive
Tov-21-G
  Potency: inactive
Tov112D
  Potency: inactive

## O=C(O)Cn1cnnn1
OV90
  Potency: inactive
PA-1
  Potency: inactive
SKOV3
  Potency: inactive
Tov-21-G
  Potency: inactive
Tov112D
  Potency: inactive

## CC(C)NC(=O)c1ccc(C=O)cc1
OV90
  Potency: inactive
PA-1
  Potency: inactive
SKOV3
  Potency: inactive
Tov-21-G
  Potency: inactive
Tov112D
  Potency: inactive

## Nc1ncnc2c1ncn2Cc1c(F)cccc1Cl
OV90
  Potency: inactive
PA-1
  Potency: inactive
SKOV3
  Potency: inactive
Tov-21-G
  Potency: inactive
Tov112D
  Potency: inactive

## CC(C)OP(=O)(CP(=O)(OC(C)C)OC(C)C)OC(C)C
OV90
  Potency: inactive
PA-1
  Potency: inactive
SKOV3
  Potency: inactive
Tov-21-G
  Potency: inactive
Tov112D
  Potency: inactive

## CC(C)NCCCC1(C(N)=O)c2ccccc2-c2ccccc21
OV90
  Potency: inactive
PA-1
  Potency: inactive
SKOV3
  Potency: inactive
Tov-21-G
  Potency: inactive
Tov112D
  Potency: inactive

## NCC[C@H](O)C(=O)N[C@@H]1C[C@H](N)[C@@H](O[C@H]2O[C@H](CN)[C@@H](O)[C@H](O)[C@@H]2O)[C@H](O)[C@@H]1O[C@H]1O[C@H](CO)[C@@H](O)[C@H](N)[C@@H]1O
OV90
  activity change, negative = cytotoxicity: -0.567% [at 0.462 µM]
PA-1
  activity change, negative = cytotoxicity: 20.2% [at 0.462 µM]
SKOV3
  activity change, negative = cytotoxicity: 13.9% [at 0.462 µM]
Tov-21-G
  activity change, negative = cytotoxicity: 7.33% [at 0.462 µM]
Tov112D
  activity change, negative = cytotoxicity: 1.97% [at 0.462 µM]

## CC(C)(C)NCC(O)COc1ccccc1OCC1CCCO1 (stereo not given)
OV90
  Potency: inactive
PA-1
  Potency: inactive
SKOV3
  Potency: inactive
Tov-21-G
  Potency: inactive
Tov112D
  Potency: inactive

## CCOC(=O)Oc1ccc(CCNC(=O)[C@H](CCSC)NC(C)=O)cc1OC(=O)OCC
OV90
  Potency: inactive
PA-1
  Potency: inactive
SKOV3
  Potency: inactive
Tov-21-G
  Potency: inactive
Tov112D
  Potency: inactive

## CCc1cc2cc(OC)c(OC)cc2c(Cc2ccccc2)n1
OV90
  Potency: inactive
PA-1
  Potency: inactive
SKOV3
  Potency: inactive
Tov-21-G
  Potency: inactive
Tov112D
  Potency: inactive

## O=C(CCCl)NCc1ccccc1
OV90
  Potency: inactive
PA-1
  Potency: inactive
SKOV3
  Potency: inactive
Tov-21-G
  Potency: inactive
Tov112D
  Potency: inactive

## O=C1Cc2cc(Cl)ccc2N1
OV90
  Potency: inactive
PA-1
  Potency: inactive
SKOV3
  Potency: inactive
Tov-21-G
  Potency: inactive
Tov112D
  Potency: inactive

## COc1ccc([C@@H]2Sc3ccccc3NC(=O)[C@@H]2O)cc1
OV90
  Potency: inactive

## CCOCCn1c(C2CCN(CCc3ccc(C(C)(C)C(=O)O)cc3)CC2)nc2ccccc21
OV90
  Potency: inactive
PA-1
  Potency: inactive
SKOV3
  Potency: inactive
Tov-21-G
  Potency: inactive
Tov112D
  Potency: inactive

## Cc1ccc(-c2ccccc2C#N)cc1
OV90
  Potency: inactive
PA-1
  Potency: inactive
SKOV3
  Potency: inactive
Tov-21-G
  Potency: inactive
Tov112D
  Potency: inactive

## CCn1ccc(NS(=O)(=O)c2ccc(N)cc2)nc1=O
OV90
  Potency: inactive
PA-1
  Potency: inactive
SKOV3
  Potency: inactive
Tov-21-G
  Potency: inactive
Tov112D
  Potency: inactive

## Cc1coc2ccccc2c1=O
OV90
  Potency: inactive
PA-1
  Potency: inactive
SKOV3
  Potency: inactive
Tov-21-G
  Potency: inactive
Tov112D
  Potency: inactive
